The supplement of paper PMC13380429
Unmarked numbers belong to inactive results.

Tested on: Vero E6 infected with SARS-CoV-2
Assay: inhibition of SARS-CoV-2 cytopathic effect; higher = more antiviral protection, active = above 15
Details: 48 h

SMILES | inhibition of SARS-CoV-2 cytopathic effect (1 nM) [%] | inhibition of SARS-CoV-2 cytopathic effect (8.33 nM) [%] | inhibition of SARS-CoV-2 cytopathic effect (100 nM) [%] | inhibition of SARS-CoV-2 cytopathic effect (833.33 nM) [%] | inhibition of SARS-CoV-2 cytopathic effect (10000 nM)
CCCC(=O)OCOC(=O)C1=C(C)NC(C)=C(C(=O)OC)C1c1cccc(Cl)c1Cl (stereo not given) [cleviprex] | 3.04 | 3.86 | 2.92 | 0.61 | 4.07%
CCc1cccc(CC)c1NC(=O)c1nn(C)c2c1CCc1cnc(Nc3ccc(C(=O)NC4CCN(C)CC4)cc3OC(F)(F)F)nc1-2 | 1.19 | 3.71 | 1.53 | 0.13 | 5.39%
O=C(O)C1=C[C@@H](O)[C@@H](O)[C@H](O)C1 [shikimic-acid] | 2.18 | 1.14 | 0.89 | 2.68 | 0.85%
c1ccc(Cn2c(N3CCNCC3)nc3ccccc32)cc1 [lerisetron] | 1.65 | -0.34 | -0.91 | -3.79 | -5.52%
CN(C)Cc1ccc(S(=O)(=O)n2ccc(/C=C/C(=O)NO)c2)cc1 [resminostat] | 0.52 | -2.34 | -0.22 | -9.24 | -24.5%
CC(=O)c1cc2c(o1)C(=O)c1ccccc1C2=O [napabucasin] | 0.24 | 1.91 | 1.42 | 7.16 | -36.6%
COC(=O)Nc1nc2cc(C(=O)c3ccccc3)ccc2[nH]1 [mebendazole] | -1.33 | 0.93 | -0.07 | 0.95 | 0.89%
C[C@]12CCC(=O)C=C1CC[C@@H]1[C@@H]2[C@@H](O)C[C@@]2(C)[C@H]1CC[C@]2(O)C(=O)COP(=O)(O)O [hydrocortisone-phosphate] | 1.12 | 3.34 | 2.4 | 2.84 | 1.11%
C=C1CC[C@H](O)C/C1=C/C=C1\CCC[C@]2(C)[C@@H]([C@H](C)/C=C/[C@H](C)C(C)C)CC[C@@H]12 [ergocalciferol] | 0.88 | 0.86 | 0.95 | 0.55 | 0.72%
CCC(C)CCCC(=O)N[C@@H](CCN)C(=O)N[C@H](C(=O)N[C@@H](CCN)C(=O)N[C@H]1CCNC(=O)[C@H]([C@@H](C)O)NC(=O)[C@H](CCN)NC(=O)[C@H](CCN)NC(=O)[C@H](CC(C)C)NC(=O)[C@@H](CC(C)C)NC(=O)[C@H](CCN)NC1=O)[C@@H](C)O (stereo not given in full) [colistin] | 0.955 | -0.06 | 3.56 | 0.76 | -2.41%
O=c1c(-c2ccc(O)cc2)coc2c([C@@H]3O[C@H](CO)[C@@H](O)[C@H](O)[C@H]3O)c(O)ccc12 [kakonein] | -2.72 | -3.42 | -3.81 | -5.79 | -6.74%
Cc1ncc(-c2ccnc(Nc3ccc(S(C)(=O)=O)cc3)n2)n1C(C)C | 0.38 | -1.83 | -1.95 | 6.02 | -2.7%
Cc1c[nH]c(=O)n(CCCN2CCN(c3ccccc3OCC(F)(F)F)CC2)c1=O | -2.56 | 0.88 | -3.18 | -1.23 | -1.99%
CCS(=O)(=O)N1CCC([C@@H](C)n2c(C)c(C(=O)NCc3c(OC)cc(C)[nH]c3=O)c3ccccc32)CC1 | 0.38 | 2.34 | 0.88 | 0.2 | -1.12%
COC(=O)N[C@H](C(=O)N1CCC[C@H]1c1ncc(-c2ccc(-c3ccc(-c4cnc([C@@H]5CCCN5C(=O)[C@@H](NC(=O)OC)C(C)C)[nH]4)cc3)cc2)[nH]1)C(C)C [daclatasvir] | -1.73 | 0.14 | -0.71 | -2.47 | -0.59%
CC(C)(O)CNc1nc(Nc2ccnc(C(F)(F)F)c2)nc(-c2cccc(C(F)(F)F)n2)n1 [enasidenib] | -2.39 | -0.28 | -1.11 | -2.37 | -1.07%
O=C(c1cc2ccccc2o1)N1CCN(Cc2ccccc2)CC1 [befuraline] | -1.29 | 1.94 | 3.17 | 0.64 | -2.11%
CN1[C@@H]2C[C@@H](OC(=O)[C@H](CO)c3ccccc3)C[C@H]1[C@@H]1O[C@@H]12 | 1.79 | 1.73 | 1.2 | 1.41 | 0.06%
Nc1ncnc2c1c(-c1ccc(Oc3ccccc3)cc1)nn2C1CCCC1 | 3.63 | 1.32 | 0.15 | -0.21 | -13.6%

SMILES | inhibition of SARS-CoV-2 cytopathic effect (1 nM) [%] | inhibition of SARS-CoV-2 cytopathic effect (8.33 nM) [%] | inhibition of SARS-CoV-2 cytopathic effect (100 nM) [%] | inhibition of SARS-CoV-2 cytopathic effect (833.33 nM) [%] | inhibition of SARS-CoV-2 cytopathic effect (10000 nM)
Nc1ccc(/N=N/c2ccccc2)c(N)n1 [phenazopyridine] | 1.34 | 0.46 | 0.72 | 1.24 | 0.27%
CNCc1ccc(-c2[nH]c3cc(F)cc4c3c2CCNC4=O)cc1 [rucaparib] | 1.82 | 5.76 | 7.61 | 5.18 | 0.16%
CC1=C(/C=C/C(C)=C/C=C/C(C)=C/C(=O)Nc2ccc(O)cc2)C(C)(C)CCC1 [fenretinide] | 2.01 | 1.04 | 0.95 | -0.67 | 2.45%
CC(C)c1ccc(C(=O)c2cccs2)c(SCCCCCCCCN(C)C)n1 | -1.33 | 0.45 | 2.39 | 1.71 | 68.5% (active)
O=c1[nH]cnc2c([C@@H]3N[C@H](CO)[C@@H](O)[C@H]3O)c[nH]c12 [forodesine] | -0.75 | 0.06 | -1.79 | -1.77 | -2.56%
O=C(NC1CCC1)c1ccc(C#Cc2cccc(F)c2)nc1 | 0.19 | -1.61 | -2.31 | -1.49 | 2.23%
CCCCCCCCCCC(O)C1C=CC2C(=O)N(c3ccccc3)C(=O)C2N1Nc1ccc([N+](=O)[O-])cc1 (stereo not given) | 0.91 | 0.89 | 1.56 | 4.49 | 8.83%
CN(C)CCCn1cc(C2=C(c3c[nH]c4ccccc34)C(=O)NC2=O)c2ccccc21 | 2.56 | 1.35 | 1.36 | 0.57 | 13.2%
Nc1ncnc2c1ncn2[C@@H]1O[C@H](COP(=O)(O)O)[C@@H](O)[C@H]1O [adenosine-phosphate] | -6.5 | -1.98 | -4.25 | -3.83 | -12.6%
CS(=O)(=O)Nc1c(O)ccc2c1CCC[C@H]2C1=NCCN1 | 1.13 | -1.43 | -1.29 | 0.49 | -3.82%
NS(=O)(=O)c1cc(C2(O)NC(=O)c3ccccc32)ccc1Cl (stereo not given) [chlorthalidone] | -0.87 | -0.18 | 4.69 | -3.83 | -3.63%
CC(C)C[C@@H](N)C1(c2ccc(Cl)cc2)CCC1 | -0.06 | -2.41 | -2.87 | -1.42 | -7.34%
CNCC(=O)O [sarcosine] | 0.02 | 0.73 | 0.05 | 2.03 | 0.53%
O=C1OC2(c3ccc(O)cc3Oc3cc(O)ccc32)c2ccccc21 [fluorescein] | -8.63 | -9.87 | -11.5 | -5.06 | -7.22%
CC(C)(C)c1ccc(C(=O)Nc2cn3cc(-n4ccnc4)ccc3n2)cc1 | 2.98 | 0.55 | 2.27 | 2.13 | -0.45%
C[C@@H](NCCCc1cccc(C(F)(F)F)c1)c1cccc2ccccc12 [cinacalcet] | 1.8 | 2.9 | 0.77 | -2.27 | -3.52%
COc1ccc2[nH]c([S+]([O-])Cc3ncc(C)c(OC)c3C)nc2c1 (stereo not given) [omeprazole-magnesium] | 3.38 | 2.29 | 3.04 | 6.47 | 6.97%
C[C@H](N[C@@H](CCc1ccccc1)C(=O)O)C(=O)N1CCC[C@H]1C(=O)O [enalaprilat] | -0.58 | 1.11 | -0.39 | 1.61 | 2.39%
C=C1CC[C@@]2(O)[C@H]3Cc4ccc(O)c5c4[C@@]2(CCN3CC2CC2)[C@H]1O5 [nalmefene] | 1.67 | 1.64 | 2.15 | -1.46 | -3.45%
